From PubChem BioAssay (Tox21)
Inconclusive results are not listed. Where a call stands in place of a potency, no number is given. Some structures have more than one record in an assay (separate samples or runs), and their calls can disagree. Activity calls are given as the source filed them. Unless noted, calls come from the whole dose curve; as a rule, active = well fitted curve in the direction sought with a large enough effect in the repeat runs; inconclusive = weak or mixed curves; inactive = no such curve, though single readings can be large; an effect the other way counts as inactive or inconclusive.

Tests used:
[1] = qHTS assay to identify small molecule agonists of the vitamin D receptor (VDR) signaling pathway - cell viability counter screen (AID 743224); note: nearly all actives have a fitted effect of over 50% in size; note: potency is the fitted concentration of half-maximal effect
Outline: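 Plated VDR-bla cells (4 h, 37C) received compound, incubated 16 h, then LiveBLAzer substrate 2 h RT; CellTiter-Glo added afterwards, luminescence read at 30 min.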

[2] = qHTS assay to identify small molecule antagonists of the vitamin D receptor (VDR) signaling pathway - cell viability counter screen (AID 743225); note: nearly all actives have a fitted effect of over 50% in size
Outline: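 Cytotoxicity counter screen read by CellTiter-Glo luminescence (30 min, room temperature) in the same wells as the VDR-bla antagonist readout. HEK 293T VDR-UAS-bla cells had 16 h at 37C with compound and 3 nM (final) 1-alpha,25-dihydroxyvitamin D3, then 2 h with FRET substrate.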

[3] = qHTS assay to identify small molecule agonists of the NFkB signaling pathway - cell viability counter screen (AID 1159515; calls by dose curve; note: nearly all actives have a fitted effect of over 55% in size; note: potency is the fitted concentration of half-maximal effect)
Outline: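 Using the same wells as the NFkB reporter read, ME-180 NFkB-bla cells given compounds for 5 hr were assessed for viability via CellTiter-Glo, with luminescence taken after a 30 min room-temperature incubation.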

[4] = qHTS assay to identify small molecule agonists of the endoplasmic reticulum stress response signaling pathway (AID 1159516; active = well fitted activation curve with a large enough effect in the signal ratio in the repeat runs, not every such curve was filed as active; the % refers to the signal ratio; note: potency is the fitted concentration of half-maximal effect)
Outline: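 An ESRE-bla HeLa cell assay: compounds were pin-transferred from DMSO onto overnight-plated cells and left 5 hr at 37 C. Substrate was then loaded for 2 hr at room temperature before reading fluorescence at 460 nm and 530 nm.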

[5] = qHTS assay to identify small molecule agonists of the endoplasmic reticulum stress response signaling pathway - cell viability counter screen (AID 1159517; calls by dose curve;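 note: HeLa cells carrying an ER stress response element beta-lactamase reporter; nearly all actives have a fitted effect of over 50% in size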)
Outline: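 Luminescence readout: CellTiter-Glo, 30 min RT, same wells as the ESRE-bla reporter read. HeLa ESRE-bla, 1,500 cells/well, o/n 37 C; cpd 5 hr 37 C/5% CO2.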

[6] = qHTS assay to identify small molecule antagonists of the retinoid-related orphan receptor gamma (ROR-gamma) signaling pathway - cell viability counter screen (AID 1159520); note: nearly all actives have a fitted effect of over 50% in size
Outline: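 Tet-on ROR gamma CHO cells (1,000/well) were plated 4 hr, given compounds in DMSO for 2 hr at 37 C, then induced with 1 uM final doxycycline for 16 hr. Viability was read as ATP by CellTiter-Glo luminescence after 30 min.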

[7] = biological target: Nuclear receptor ROR-gamma (Homo sapiens) (UniProt P51449); assay: qHTS assay to identify small molecule antagonists of the retinoid-related orphan receptor gamma (ROR-gamma) signaling pathway (AID 1159521; note: nearly all actives have a fitted effect of over 50% in size; note: potency is the fitted concentration of half-maximal effect)
Outline: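 Antagonist read-out: drop in luminescence (ONE-Glo) from an RORE-LUC reporter in CHO cells with doxycycline-inducible ROR-gamma; 2 hr compound pretreatment, 1 uM doxycycline, 16 hr incubation at 37 C.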

[8] = qHTS assay to identify small molecule agonists of the AP-1 signaling pathway - cell viability counter screen (AID 1159525; calls by dose curve; note: nearly all actives have a fitted effect of over 55% in size; note: potency is the fitted concentration of half-maximal effect)
Outline: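 ME-180 AP-1-bla, 2500 cells/well, Opti-MEM + 0.5% dialyzed FBS; overnight 37 °C; cpd 15-pt titration, 5 h 37 °C; CellTiter-Glo 30 min RT; luminescence read; normalised to TOAB and DMSO controls.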

[9] = qHTS assay to identify small molecule agonists of the AP-1 signaling pathway (AID 1159526; calls by dose curve)
[10] = biological target: Retinoic acid receptor RXR-alpha (Homo sapiens) (UniProt P19793); assay: qHTS assay to identify small molecule agonists of the RXR signaling pathway (AID 1159527; calls by dose curve; note: nearly all actives have a fitted effect of over 35% in size)
Chain of Retinoic acid receptor RXR-alpha (Homo sapiens) (P19793 whole entry, looked up): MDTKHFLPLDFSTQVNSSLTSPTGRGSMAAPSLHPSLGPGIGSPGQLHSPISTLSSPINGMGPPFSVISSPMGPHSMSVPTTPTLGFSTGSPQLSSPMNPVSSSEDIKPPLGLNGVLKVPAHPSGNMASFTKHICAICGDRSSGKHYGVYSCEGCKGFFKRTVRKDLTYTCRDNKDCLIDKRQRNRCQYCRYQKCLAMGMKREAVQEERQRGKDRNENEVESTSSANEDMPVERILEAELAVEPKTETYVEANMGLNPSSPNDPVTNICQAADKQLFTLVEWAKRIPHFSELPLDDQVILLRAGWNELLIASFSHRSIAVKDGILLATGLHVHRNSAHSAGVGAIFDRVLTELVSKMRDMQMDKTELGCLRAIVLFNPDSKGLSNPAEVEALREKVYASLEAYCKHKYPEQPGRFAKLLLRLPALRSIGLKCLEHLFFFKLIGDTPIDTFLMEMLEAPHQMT
Outline: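 Agonist-mode beta-lactamase reporter assay: HEK 293T RXR-alpha-UAS-bla cells treated 16 hr at 37 C with compounds, 9-cis retinoic acid as positive control. LiveBLAzer FRET substrate, 405 nm excitation, 460/530 nm emission.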

[11] = qHTS assay to identify small molecule agonists of the RXR signaling pathway - cell viability counter screen (AID 1159529); note: nearly all actives have a fitted effect of over 50% in size; note: potency is the fitted concentration of half-maximal effect
Outline: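 CellTiter-Glo luminescence gave viability in the wells also read for beta-lactamase. Cells (RXR-alpha-UAS-bla HEK 293T, 2% charcoal-stripped FBS medium) had 5 hr plating, then 16 hr compound exposure at 37 C; tetraoctyl ammonium bromide served as positive control.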

[12] = qHTS assay to identify small molecule antagonists of the retinoid acid receptor (RAR) signaling pathway - cell viability counter screen (AID 1159551); note: nearly all actives have a fitted effect of over 35% in size
Outline: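 Retinol-stimulated (1 uM final) C3RL4 cells, compound 6 h, 37 C; readout CellTiter-Glo luminescence (ATP) after 30 min RT incubation.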

[13] = qHTS assay to identify small molecule antagonists of the retinoic acid receptor (RAR) signaling pathway (AID 1159552; note: nearly all actives have a fitted effect of over 50% in size; note: potency is the fitted concentration of half-maximal effect)
Outline: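 Luminescent RARE reporter read-out in C3RL4 cells: 6 hr co-treatment at 37 C of test compounds with retinol at 1 uM final. Cells plated overnight beforehand; luciferase reagent incubated 30 min at room temperature before reading.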

[14] = qHTS assay to identify small molecule agonists of the retinoic acid receptor (RAR) signaling pathway (AID 1159553); conditions: C3RL4 RARE luciferase reporter, agonist, 6 h; activation: at 73.3 µM (top of the series) unless noted
Outline: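 Reporter readout comes from luciferase under RARE control in C3RL4 cells; compound exposure lasts 6 hr at 37 C in 5% CO2, and luminescence is recorded following a 30 min room-temperature incubation with reagent.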

[15] = qHTS assay to identify small molecule antagonists of the estrogen related receptor (ERR) signaling pathway - cell viability counter screen (AID 1224818);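 note: viability measured after 17.5 h of compound exposure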
Outline: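 After a 6 h pre-incubation, ERR cells were dosed by pin tool with compounds, positive/negative controls or DMSO alone. Following 17.5 h at 37 C and 30 min with CellTiter-Fluor, fluorescence was recorded.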

[16] = qHTS assay to identify small molecule antagonists of the estrogen related receptor signaling pathway with the pleiotropic PPARgamma coactivator (PGC) cell viability counter screen (AID 1224822;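 note: viability read after 17.5 h compound exposure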)
Outline: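 PGC/ERR cells were plated at 2,000 per well and allowed 6 h to settle before compound addition. Following 17.5 h at 37 C, CellTiter-Fluor reagent was added and fluorescence was read 30 min later.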

Structure (SMILES)	Potency [1]	Potency [2]	Potency [3]	Potency [4]	Potency [5]	Potency [6]	Potency [7]	Potency [8]	Potency [9]	Potency [10]	Potency [11]	Potency [12]	Potency [13]	Potency [14]	outcome [15]	outcome [16]
Cc1ccc([N+](=O)[O-])c(C)c1	inactive	inactive	inactive	inactive	inactive	inactive	2.43 µM (active) and inactive	12.3 µM (active) and inactive	inactive	inactive	24.6 µM (active) and inactive	inactive	6.11 µM (active) and inactive	–	–	–
c1ccc2cc3ccccc3cc2c1	inactive	inactive	inactive	56.7 µM (active)	inactive	inactive	inactive	inactive	inactive	inactive	inactive	inactive	inactive	–	–	–
CN1CCOCC1	inactive	inactive	inactive	inactive	inactive	inactive	inactive	inactive	inactive	inactive	inactive	inactive	inactive	inactive	–	–
CCC(=O)O[C@H]1[C@H](O[C@@H]2[C@@H](C)[C@H](O[C@H]3C[C@@](C)(OC)[C@@H](O)[C@H](C)O3)[C@@H](C)C(=O)O[C@H](CC)[C@@](C)(O)[C@H](O)[C@@H](C)C(=O)[C@H](C)C[C@@]2(C)O)O[C@H](C)C[C@@H]1N(C)C	36.4 µM (active) and inactive	inactive	36.4 µM (active) and inactive	inactive	inactive	inactive	inactive	inactive	inactive	inactive	inactive	inactive	–	–	–	–
NC[C@H](O)c1ccc(O)c(O)c1	inactive	inactive	inactive	inactive	inactive	inactive	inactive	inactive	inactive	inactive	inactive	inactive	–	–	inactive	inactive
Cc1ccc(S(=O)(=O)NCl)cc1	inactive	inactive	inactive	inactive	inactive	inactive	inactive	inactive	inactive	inactive	inactive	inactive	–	–	–	–
Cc1ccc(C)c(O)c1	inactive	inactive	inactive	inactive	inactive	inactive	inactive	inactive	inactive	inactive	inactive	inactive	inactive	–	–	–
CN(C)/N=N/c1nc[nH]c1C(N)=O	inactive	inactive	inactive	inactive	inactive	inactive	inactive	inactive	inactive	inactive	–	inactive	inactive	–	–	–
C=CCCCCCCCCCC	inactive	inactive	inactive	inactive	inactive	inactive	inactive	inactive	inactive	inactive	–	inactive	inactive	–	–	–
